Experimental data from PubChem BioAssay AID743262 (National Center for Advancing Translational Sciences (NCATS), 2014).
“And” between values parts separate entries of the source, which are not always exact repeats. Identical values can stand only once. In all, about 1,300 compounds went through this assay and about 25 (2%) were called active. Roughly 9% stayed inconclusive and do not appear here. This is one part of a sample in which actives are shown more often than they occur. The call rests on the fitted dose curve; in most records, active means well fitted activation curve with a large enough effect; inconclusive means small, poorly fitted or top-dose-only effect; inactive means flat fitted curve, though single readings scatter.

Molecular target: Glucagon-like peptide 1 receptor (Homo sapiens) (UniProt P43220)
Sequence (P43220 whole entry, looked up): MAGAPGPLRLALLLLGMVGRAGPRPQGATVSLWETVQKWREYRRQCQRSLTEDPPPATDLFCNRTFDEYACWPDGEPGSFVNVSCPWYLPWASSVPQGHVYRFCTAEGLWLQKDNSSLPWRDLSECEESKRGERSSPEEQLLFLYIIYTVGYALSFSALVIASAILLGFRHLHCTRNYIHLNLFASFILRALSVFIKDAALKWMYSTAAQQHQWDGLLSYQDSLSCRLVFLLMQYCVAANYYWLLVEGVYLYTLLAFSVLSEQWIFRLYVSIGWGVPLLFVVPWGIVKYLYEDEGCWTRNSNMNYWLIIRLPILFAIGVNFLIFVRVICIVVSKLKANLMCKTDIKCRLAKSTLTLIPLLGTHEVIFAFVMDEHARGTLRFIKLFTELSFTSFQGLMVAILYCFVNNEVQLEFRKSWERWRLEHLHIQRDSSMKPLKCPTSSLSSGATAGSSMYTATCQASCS
Assay: qHTS of GLP-1 Receptor Agonists: Hit Validation; on activation: % of control where 0% means no effect
Details: HEK293 GLP-1R, cAMP-response luciferase, 4-6 h; series mostly up to 46.1 µM; activation: at the top concentration
From the text: The overall goal of this project was to develop a novel assay for discovering small molecule ligands for class B1 G protein-coupled receptors (GPCRs). Very few agonists (or inverse agonists) with generally weak activity for this entire group of physiologically important receptors are known to date. To establish proof-of-principle that this critical bottleneck can be overcome with a suitable screening approach, our studies focused on the class B1 receptor for glucagon-like peptide-1 (GLP-1R), a potential therapeutic target for diabetes and neurodegenerative disease. The assay was developed in a "mix and measure" format using a cell-based functional readout. Toward this goal, stably transfected HEK293 cell clones were established that co-express (i) a cAMP-responsive luciferase reporter gene, and (ii) GLP-1Rs that upon ligand interaction either stimulate (agonists) or inhibit (inverse agonists) luciferase activity. In different cell lines to be used for screening, expressed GLP-1Rs are specifically optimized for high sensitivity detection of either weak agonists (hypersensitive receptor) or inverse agonists (constitutively active receptor mutant). In addition, control cell lines were developed that express either the cAMP-responsive reporter gene without recombinant GLP-1Rs (enabling initial exclusion of GLP-1R independent effects of candidate probes), or the reporter gene together with wild type GLP-1Rs (for confirmation of probe activity at this receptor), or the reporter gene in combination with the constitutively active orphan receptor GPR119 (enabling initial exclusion of GLP-1R independent inhibitory effects of candidate inverse agonists). To that end, this assay was optimized for 1536-well format and screened against the MLSMR. NIH Molecular Libraries Probe Production Network [MLPCN] NIH Chemical Genomics Center [NCGC] Grant: NS064851 PI Name: Martin Beinborn, Tufts Medical Center
In a white solid 1536-well plate, 6 uL of cells are dispensed in DMEM without phenol red, 10% Nu serum, and 1% pen-strep medium. The plates are then incubated for 12 hours at 37 deg C at 5% CO2 before 23 nL of compounds are added. After a 4-6 hr incubation at37 deg C and 5% CO2, 3 uL of detection reagent are added and after a 12 min incubation at RT, a luminescent read is obtained on the ViewLux.
Potency means the concentration at half of the fitted maximal effect.

| Structure (SMILES) | activation | Potency |
| --- | --- | --- |
| Clc1ccccc1Nc1nc(NCC2CC2)nc2ccsc12 | 4.99% (inactive) |  |
| COc1ccc(C2=Nn3c(nnc3-c3ccco3)SC2)cc1 | 7.18% (inactive) |  |
| CCc1cc2c(-c3ccccc3)cc(=O)oc2c(CN2CCOCC2)c1O | 4.04% (inactive) |  |
| COC(=O)c1ccc(OCC2c3cc(OC)c(OC)cc3CCN2C(C)=O)cc1 (stereo unspecified) | 9.94% (inactive) |  |
| CC1Cc2cc(S(=O)(=O)N3CCCC(C(=O)N4CCCCC4)C3)ccc2N1C(=O)C1CC1 (stereo unspecified) | 10.9% (inactive) |  |
| COCc1cccc(-c2csc(C(C)(O)c3cccc(F)c3)n2)c1 (stereo unspecified) | 0.448% (inactive) |  |
| OC(c1ccccc1)c1nc(-c2ccccc2)cs1 (stereo unspecified) | -0.205% (inactive) |  |
| CCN=C1S/C(=C\c2cn(CC)c3ccccc23)C(=O)N1CC | 26.8% (inactive) |  |
| COc1ccc(/C=N/n2c(-c3ccc(C)cc3)n[nH]c2=S)cc1OC | 22.8% (inactive) |  |
| CCn1nc(NC(=O)c2ccco2)c2cc3cc(C)ccc3nc21 | 0.893% (inactive) |  |
| COc1cc(-c2nc(Cc3ccccc3Cl)no2)cc(OC)c1OC | 4.3% (inactive) |  |
| COc1ccc(-c2cnc3c(NC=O)cc(-c4ccccc4OC)cn23)cc1OC |  | 8.2 µM (active) |
| COc1cccc(Nc2nc(N)c([N+](=O)[O-])c(NCc3ccco3)n2)c1 | 21.8% (inactive) |  |
| O=C(Cn1nc(-c2ccc(N3CCOCC3)c([N+](=O)[O-])c2)c2ccccc2c1=O)N1CCCCC1 | 20.3% (inactive) |  |
| COc1ccc(C2=Nn3c(nnc3-c3ccccc3Cl)SC2)cc1OC1CCOC1 (stereo unspecified) |  | 13 µM (active) |
| O=C(Nc1ccccc1)OCc1cc(-c2ccccc2Cl)on1 | 4.56% (inactive) |  |
| CCCCn1c(=NC(=O)c2cccnc2)c(C(=O)OCC)cc2c(=O)n3ccccc3nc21 | 7.86% (inactive) |  |
| CCN(CC)c1nc2ccccc2nc1C(C#N)C(=O)NCCCOC (stereo unspecified) | 4.82% (inactive) |  |
| COc1cc2c(cc1OC)/C(=C/C(=O)c1ccccc1)NCC2 | 26.6% (inactive) |  |
| CCOc1ccc(C(C)=O)cc1COC(=O)CCc1cc(OC)c(OC)c(OC)c1 | 1.66% (inactive) |  |
| C=C[C@@]1(C)CC(=O)[C@]2(O)[C@@]3(C)[C@@H](O)CCC(C)(C)[C@@H]3[C@H](OC(C)=O)[C@H](O)[C@@]2(C)O1 |  | 9.2 µM (active) |
| COc1ccc(CNC(=O)c2cccc3c(-c4cnn(C)c4)coc23)cc1OC | 18.7% (inactive) |  |

| Structure (SMILES) | activation | Potency |
| --- | --- | --- |
| CCc1nc(SCCO)c2oc3ccccc3c2n1 | 3.96% (inactive) |  |
| COc1cc2c(cc1OC)/C(=C/C(=O)N1CCOCC1)NC(C)(C)C2 | 12.9% (inactive) |  |
| COc1cccc(-c2cnc3c(NC(C)=O)cc(-c4ccc(OC)c(OC)c4)cn23)c1 | 24.3% (inactive) |  |
| C=CCSc1nc2c(c(=O)[nH]c(=O)n2C)n1CC | 6.88% (inactive) |  |
| Cc1ccc(CNCCCSc2ncccn2)cc1 | 17.6% (inactive) |  |
| Oc1ccccc1/C=N/N1CCN(c2ccccn2)CC1 | -0.352% (inactive) |  |
| Cc1cccc(-c2nc(C#N)c(N3CCCCCC3)o2)c1 | 10.5% (inactive) |  |
| CCc1ccc(C(=O)COC(=O)c2cc([N+](=O)[O-])ccc2NCCO)cc1 | 11% (inactive) |  |
| CCOC(=O)C1(C)CCCN(C(=O)c2cc(C)oc2C)C1 (stereo unspecified) | -0.718% (inactive) |  |
| CCOC(=O)c1c(NC(=O)COC)sc(C)c1C | 3.9% (inactive) |  |
| COc1cccc(-c2cnc3c(NC=O)cc(-c4ccc(N(C)C)cc4)cn23)c1 | 27.5% (inactive) |  |
| COc1ccccc1N1CCN(C(=O)/C=C/c2ccco2)CC1 | 2.92% (inactive) |  |
| COc1cc2c(cc1OC)C1=C(C#N)CCC(=NC(=O)c3ccc(Cl)cc3)N1CC2 | 14.6% (inactive) |  |
| CCOc1ccc(Oc2c(/C=N/NC(N)=O)c(C)nn2-c2ccccc2)cc1 | 16% (inactive) |  |
| O=c1[nH]nc(-c2ccc(NCCO)c([N+](=O)[O-])c2)c2ccccc12 | 13.2% (inactive) |  |
| O=C(NCc1ccco1)c1cccc2c(-c3ccc(F)c(F)c3)coc12 | 15.6% (inactive) |  |
| C#CCOc1ccc2c3c(c(=O)oc2c1)CCCC3 | 10.1% (inactive) |  |
| O=c1[nH]n(CC2COC3(CCCCC3)O2)c(=O)c2ccccc12 (stereo unspecified) | 5.01% (inactive) |  |
| CCOC(=O)c1sc2nc(OCc3cccnc3)cc(C)c2c1N | 9.79% (inactive) |  |
| Cc1ccc(NC(=O)Nc2ccc([N+](=O)[O-])cc2)nc1 | -0.803% (inactive) |  |
| COc1ccc(CC(=O)OCC(=O)N2c3ccccc3CC2C)cc1OC (stereo unspecified) | -0.291% (inactive) |  |
| Cc1cccc(OCCNc2cc(N3CCOCC3)ccc2[N+](=O)[O-])c1 | 12.5% (inactive) |  |

| Structure (SMILES) | activation | Potency |
| --- | --- | --- |
| Nc1nc2sc3c(c2c(=O)s1)CCCC3 | 19.1% (inactive) |  |
| COc1cccc(C2=CC(=O)C[C@H](c3ccc(OC)c(OC)c3)C2)c1 | 7.19% (inactive) |  |
| CSc1ncccc1C(=O)OCc1c(F)cccc1Cl | 5.02% (inactive) |  |
| Cc1cc(C)c2c(N)c(C(=O)NCC3CCCCC3)sc2n1 | 4.29% (inactive) |  |
| COCc1cc(C)nc2sc(C(=O)OC(C)C)c(N)c12 | 6.32% (inactive) |  |
| COc1ccc(C2=Nn3c(nnc3-c3ccccc3OC)SC2)cc1OC |  | 5.8 µM (active) |
| c1coc(Cn2c(-c3ccco3)nc3ccccc32)c1 | -0.487% (inactive) |  |
| C=C[C@@]1(C)CC(=O)[C@]2(O)[C@@]3(C)[C@@H](O)CCC(C)(C)[C@@H]3[C@H](O)[C@H](OC(C)=O)[C@@]2(C)O1 |  | 2 µM (active) and 1.84 µM (active) |
| COc1ccc(-c2cc(=O)[nH]c(NCc3ccccc3)n2)cc1 | 6.89% (inactive) |  |
| CCOC(=O)C1CCCN(C2=NC(=O)/C(=C/c3ccc(O)c(OCC)c3)S2)C1 (stereo unspecified) | 11.7% (inactive) |  |
| COc1ccc(-c2cnc3c(NC=O)cc(-c4ccc(C(=O)N5CCOCC5)cc4)cn23)cc1OC | 22.4% (inactive) |  |
| COc1ccccc1Nc1nc(Cl)nc(Nc2ccccc2OC)n1 | 7.81% (inactive) |  |
| CCCCCCSC1=C(C#N)C(c2ccc(O)cc2)CC(=O)N1 (stereo unspecified) | -0.367% (inactive) |  |
| CCCc1cc(-c2ccc(O)c(OCC)c2)c(C#N)c(N)n1 | 10.5% (inactive) |  |
| COc1ccc(N/C=C/C(=O)c2ccc(OC)c(OC)c2)cc1 | 2.3% (inactive) |  |
| CCN1CCN(C2=C(Cl)C(=O)N(Cc3ccccc3)C2=O)CC1 | 4.15% (inactive) |  |
| COc1ccc(C)cc1N(C(=O)c1snc(C(N)=O)c1N)C(C(=O)NC1CCCCC1)c1ccc(C)o1 (stereo unspecified) | -0.356% (inactive) |  |
| C=CCn1c2ccccc2c(=O)c2cc(C#CC3(O)CCCCC3)ccc21 | 19.5% (inactive) |  |
| Cc1ccnc(NC(=O)C23CC4CC(CC(C4)C2)C3)c1 | -0.29% (inactive) |  |
| CCOc1ncccc1C(=O)OCc1ccc(C(=O)OC)o1 | 3.21% (inactive) |  |
| Cc1ccc(-c2cc(NC=O)c3ncc(-c4cnn(C)c4)n3c2)cc1 | 22% (inactive) |  |
| COC(=O)Cc1c(C)c2ccc(OCc3nn[nH]n3)cc2oc1=O | -0.628% (inactive) |  |
